Reference: PubChem BioAssay (NCATS)
Results filed as inconclusive are left out. Where a call stands in place of a potency, no number is given. Unmarked numbers belong to inactive results. Active and inactive are the calls of the source. The call rests on the fitted dose curve; in most records, active means well fitted curve in the direction sought with a large enough effect; inconclusive means small, poorly fitted or top-dose-only effect, or another doubt; inactive means no such curve, though single readings can be large; an effect the other way counts as inactive or inconclusive.

The compounds below were run against Cellular tumor antigen p53 (Homo sapiens) (UniProt P04637) (assay: Primary qHTS for small molecule compounds that upregulate eGFP-tagged delta133p53alpha (in N-terminal) cells. (AID 2060322; further: nearly all actives have a fitted effect of over 75% in size)). Settings: NCI-H358 eGFP-delta133p53alpha fluorescence, 24 h; activation: active compounds read high.
Outline: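 NCI-H358 cells pre-induced 24 h with 10 ng/ml doxycycline to express N-terminal eGFP-delta133p53alpha, then dosed 24 h at 37C without doxycycline; fixed, Hoechst-stained, GFP intensity by laser scanning cytometry, normalized to DMSO (0%) and 57.5 uM 5-azacytidine (100%).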

Cellular tumor antigen p53 (Homo sapiens), sequence (P04637 whole entry, looked up): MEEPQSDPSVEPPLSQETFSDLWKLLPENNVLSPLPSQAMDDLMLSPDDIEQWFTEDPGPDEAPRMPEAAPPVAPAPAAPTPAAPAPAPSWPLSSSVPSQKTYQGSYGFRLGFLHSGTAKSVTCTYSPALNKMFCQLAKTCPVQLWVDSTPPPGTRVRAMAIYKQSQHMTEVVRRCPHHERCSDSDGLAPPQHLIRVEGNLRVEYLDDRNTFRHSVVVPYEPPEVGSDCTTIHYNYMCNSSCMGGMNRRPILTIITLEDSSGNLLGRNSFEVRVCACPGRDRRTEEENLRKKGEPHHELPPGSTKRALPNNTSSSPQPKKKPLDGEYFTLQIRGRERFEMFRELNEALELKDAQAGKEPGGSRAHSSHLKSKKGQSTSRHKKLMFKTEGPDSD

SMILES | activation
C[C@@H]1O[C@@H](OC2C(O[C@H]3[C@H](O[C@H]4CC[C@@]5(C)C(CC[C@]6(C)C5CC=C5C7CC(C)(C)CC(O)[C@]7(C)CC[C@]56C)C4(C)C)O[C@H](C(=O)O)[C@@H](O)[C@@H]3O)OC(CO)C(O)C2O)[C@H](O)[C@H](O)[C@H]1O (stereo partly drawn) | -6.11%
CCC[C@@H]1C[C@@H](C(=O)N[C@@H]([C@H]2O[C@H](SC)[C@H](OP(=O)(O)O)[C@@H](O)[C@H]2O)[C@H](C)Cl)N(C)C1 | 13.4%
CC[C@@H](C)[C@H](N)C(=O)N1Cc2ccccc2C1 | 3.82%
CC1(C)C2CC(OC3OC(COC4OCC(O)(CO)C4O)C(O)C(O)C3O)C1(C)CC2O (stereo not drawn) | 1.79%
CC1(C)CCC[C@]2(C)C1CC=C(CO)[C@H]2CC/C(=C/CO)CO (stereo partly drawn) | -15.3%
C/C=C(\C)C(=O)OC1C(C)C2(O)C3C=C(C)C(=O)C3CC(CO)=CC2C2C(C)(C)C12OC(C)=O (stereo not drawn) | -19.8%
N#Cc1cc(-c2n[nH]c(-c3ccncc3)n2)ccn1 | 4.46%

What follows are compounds tested against Aldehyde dehydrogenase, mitochondrial (Homo sapiens) (UniProt P05091) (assay: qHTS for Inhibitors of the Aldehyde Dehydrogenase Family (ALDH2) Primary screen (AID 2061308; further: nearly all actives have a fitted effect of over 55% in size)). Settings: ALDH2 enzyme inhibition qHTS, 1536-well; series mostly up to 56 µM.

SMILES | Potency | activity change, negative = inhibition
COc1cc2c(c(O)c1OC/C=C(\C)CC/C=C(/C)CCC=C(C)C)CN(C(CCC(=O)O)C(=O)O)C2=O (stereo not drawn) | inactive | 
O=C(OCC1=CC(O)C2C=CO[C@@H](O[C@@H]3O[C@H](CO)[C@@H](O)[C@H](O)[C@H]3O)C12)c1ccccc1 (stereo partly drawn) | inactive | 
CC(=O)NCCCCn1c2c(c3ccccc31)C(=O)NCC2 | inactive | 
C[C@@H]1[C@H]2[C@H](O[C@@H]3O[C@H](CO)[C@@H](O)[C@H](O)[C@H]3O)OC=C(C(=O)O)[C@H]2C[C@@H]1OC(=O)/C=C/c1ccc(O)cc1 | inactive | 
COc1ccc(CN2CCN(C(c3ccc(F)cc3)c3ccc(F)cc3)CC2)c(OC)c1OC | inactive | 
CC(=O)O[C@@H]1[C@H](O[C@@H]2O[C@H](CO)[C@@H](O)[C@H](O)[C@H]2O)[C@@H](O[C@@H]2O[C@@H](C)[C@H](O)[C@@H](O[C@@H]3O[C@H](CO)[C@@H](O)[C@H](O)[C@H]3O)[C@H]2O)[C@H](OC(=O)C23CCC4(C)C(=CCC5C6(C)CC(O)C(O[C@@H]7O[C@H](C(=O)O)[C@@H](O)[C@H](O)[C@H]7O)C(C)(C(=O)O)C6CCC54C)C2CC(C)(C)CC3O)O[C@@H]1C (stereo partly drawn) |  | -6.27% [at 11.2 µM]
O=C(CC1C(=O)Nc2ccccc21)OC[C@H]1O[C@@H](OCCc2ccc(O)cc2)[C@H](O)[C@@H](O)[C@@H]1O (stereo partly drawn) | inactive | 
C=C(C(=O)O)C1CC(O)C2(C)CCCC(=C)C2C1 (stereo not drawn) | inactive | 
CC(C)=CCC[C@](C)(O[C@@H]1O[C@H](CO)[C@@H](O)[C@H](O)[C@H]1O)[C@H]1CC[C@]2(C)[C@@H]1[C@H](O)CC1[C@@]3(C)CC[C@H](O)C(C)(C)C3[C@@H](O[C@@H]3O[C@H](CO)[C@@H](O)[C@H](O)[C@H]3O[C@@H]3OC[C@@H](O)[C@H](O)[C@H]3O)C[C@]12C (stereo partly drawn) | inactive | 
CC1CCC2C(C)(C)[C@H](O)CC[C@]2(C)C12Cc1c(O)cc3c(c1O2)CN(C(CCC(=O)O)C(=O)O)C3=O (stereo partly drawn) | inactive | 
Cc1cc(NC(=O)c2cccc(NC(=O)/C=C/CN(C)C)c2)ccc1Nc1nccc(-c2cccnc2)n1 | inactive | 
CC1NC(=O)C(Cc2c[nH]c3ccccc23)NC1=O (stereo not drawn) | inactive | 
CCC(=O)O[C@]1(C(=O)CCl)[C@@H](C)C[C@H]2[C@@H]3C[C@H](F)C4=CC(=O)C=C[C@]4(C)[C@@]3(F)[C@@H](O)C[C@@]21C | inactive | 
O=C1CCC(=O)N(O)CCCCCNC(=O)CCC(=O)N(O)CCOCCNC(=O)CCC(=O)N(O)CCCCCN1 | inactive | 
O=C(c1ccc2nccnc2c1)N1CCCCC1 | inactive | 
CC1=C(c2ccc(NC(=O)c3c(F)cccc3F)cc2)CN(c2nccs2)CC1 | inactive | 
CNc1nc(Nc2cn(C(C)(C)C#N)nc2C)ncc1C(F)(F)F | inactive | 
CC1(C)CC2C(O)C3=C(CC(C)(O)C2C1)C(=O)OC3 (stereo not drawn) | inactive | 
C=CC1(C)CC=C2C(CCC3C(C)(C(=O)O)CCCC23C)C1 (stereo not drawn) | inactive | 
O=S(=O)(NC1CCNCC1)c1cc(S(=O)(=O)c2ccccc2)ccc1C(F)(F)F | inactive | 
CC(C)=CCC[C@](C)(O[C@@H]1O[C@H](CO)[C@@H](O)[C@H](O)[C@H]1O)[C@H]1CC[C@]2(C)[C@@H]1[C@H](O)CC1[C@@]3(C)CC[C@H](O)C(C)(C)C3[C@@H](O[C@@H]3O[C@H](CO)[C@@H](O)[C@H](O)[C@H]3O)C[C@]12C (stereo partly drawn) | inactive | 
